Source: PubChem BioAssay (NCI)
This is part of a sample that, as a whole, favours compounds with a hit. Of some 83,000 tested, about 20% had one in any assay.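 Testing used 96-well plates and a 48-hour single-concentration exposure. Example: -40 means 40% of the starting cells died.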 Activity calls are given as the source filed them. How the source made its calls: active means growth percent below 10; inactive means the rest.

What was measured:
Experiment in all cases: NCI-60 one-dose screen, 48 h (100 = growth as untreated, 0 = no growth, -100 = all killed)
Conditions in all cases: 10 µM unless noted
SR leukemia = test system: SR leukemia
RPMI-8226 leukemia = test system: RPMI-8226 leukemia
OVCAR-8 ovarian = test system: OVCAR-8 ovarian
OVCAR-5 ovarian = test system: OVCAR-5 ovarian
OVCAR-4 ovarian = test system: OVCAR-4 ovarian
SK-OV-3 ovarian = test system: SK-OV-3 ovarian
IGROV1 ovarian = test system: IGROV1 ovarian
OVCAR-3 ovarian = test system: OVCAR-3 ovarian
HS 578T breast = test system: HS 578T breast
NCI/ADR-RES ovarian = test system: NCI/ADR-RES ovarian
T-47D breast = test system: T-47D breast
BT-549 breast = test system: BT-549 breast
MDA-MB-435 melanoma = test system: MDA-MB-435 melanoma
SW-620 colon = test system: SW-620 colon
MCF7 breast = test system: MCF7 breast
HCT-116 colon = test system: HCT-116 colon
HCC-2998 colon = test system: HCC-2998 colon
KM12 colon = test system: KM12 colon

Measured: growth

CCn1cc(C2=C(c3cn(C)c4ncccc34)C(=O)NC2=O)c2cccnc21
inactive: SR leukemia 59.4% | RPMI-8226 leukemia 85.2% | OVCAR-8 ovarian 82.5% | OVCAR-5 ovarian 102% | OVCAR-4 ovarian 69.3% | SK-OV-3 ovarian 41.6% | IGROV1 ovarian 64.5% | OVCAR-3 ovarian 64.7% | HS 578T breast 32% | NCI/ADR-RES ovarian 78.2% | T-47D breast 29.8% | BT-549 breast 32.9% | MDA-MB-435 melanoma 65% | SW-620 colon 92.4% | MCF7 breast 38.3% | HCT-116 colon 70.9% | HCC-2998 colon 91.4% | KM12 colon 46.7%

O=C(/C=C/c1ccccc1)Nc1ncc(Cc2ccccc2)s1
inactive: SR leukemia 15.3% | RPMI-8226 leukemia 20.2% | OVCAR-8 ovarian 23.7% | OVCAR-5 ovarian 18.5% | OVCAR-4 ovarian 14.1% | SK-OV-3 ovarian 15.4% | IGROV1 ovarian 26.1% | HS 578T breast 10.4% | T-47D breast 26.1% | BT-549 breast 42.9% | SW-620 colon 24.6% | MCF7 breast 17.2% | HCT-116 colon 11.6% | HCC-2998 colon 11.9%
active: OVCAR-3 ovarian -34.1% | NCI/ADR-RES ovarian 2.68% | MDA-MB-435 melanoma -40.9% | KM12 colon 6.06%

COc1ccc2nc3ccccc3c(NCc3ccc(F)cc3)c2c1
active: SR leukemia -1.12% | RPMI-8226 leukemia -43% | IGROV1 ovarian 8.15% | MCF7 breast -27.7% | HCT-116 colon 8.89% | HCC-2998 colon -77.6%
inactive: OVCAR-8 ovarian 19.4% | OVCAR-5 ovarian 18.1% | OVCAR-4 ovarian 13.6% | SK-OV-3 ovarian 37.9% | OVCAR-3 ovarian 31.2% | HS 578T breast 26.1% | NCI/ADR-RES ovarian 15.1% | T-47D breast 36.5% | BT-549 breast 35% | MDA-MB-435 melanoma 23.9% | SW-620 colon 14.7% | KM12 colon 28.7%

CCOC(=O)C1CCN(c2ccc(N3C[C@@H](CNCc4ccc(C(=N)N)cc4)OC3=O)cc2)CC1
inactive: SR leukemia 98.2% | RPMI-8226 leukemia 96.2% | OVCAR-8 ovarian 101% | OVCAR-5 ovarian 94.3% | OVCAR-4 ovarian 105% | SK-OV-3 ovarian 104% | IGROV1 ovarian 101% | OVCAR-3 ovarian 113% | HS 578T breast 102% | NCI/ADR-RES ovarian 105% | T-47D breast 96.2% | BT-549 breast 94.4% | MDA-MB-435 melanoma 104% | SW-620 colon 97.1% | MCF7 breast 97.2% | HCT-116 colon 98.9% | HCC-2998 colon 108% | KM12 colon 98.7%

CCCCn1sc(=O)n(Cc2ccc(CNC(=O)OCc3ccc4c(Cl)cc(Cl)c(O)c4n3)cc2)c1=O
active: NCI/ADR-RES ovarian 9.16%
inactive: SR leukemia 65.6% | RPMI-8226 leukemia 63% | OVCAR-8 ovarian 38% | OVCAR-5 ovarian 98.4% | OVCAR-4 ovarian 65.2% | SK-OV-3 ovarian 88.3% | IGROV1 ovarian 57.4% | OVCAR-3 ovarian 66.3% | HS 578T breast 82.3% | T-47D breast 62.8% | BT-549 breast 81.4% | MDA-MB-435 melanoma 69.6% | SW-620 colon 61% | MCF7 breast 63.5% | HCT-116 colon 46.3% | HCC-2998 colon 98.7% | KM12 colon 65.1%

COc1ccc(C/C(C)=C(/c2ccc(OCCN3CCCCCC3)cc2)c2ccc(OC(=O)NCc3ccccc3)cc2)cc1
inactive: RPMI-8226 leukemia 52.8% | OVCAR-8 ovarian 92.4% | OVCAR-5 ovarian 91.5% | OVCAR-4 ovarian 76% | SK-OV-3 ovarian 95.3% | IGROV1 ovarian 93% | OVCAR-3 ovarian 75.1% | HS 578T breast 75% | NCI/ADR-RES ovarian 86.8% | T-47D breast 50.8% | BT-549 breast 100% | MDA-MB-435 melanoma 95.3% | SW-620 colon 81.4% | MCF7 breast 29.9% | HCT-116 colon 64.7% | HCC-2998 colon 89.1% | KM12 colon 80.9%
active: SR leukemia -43.2%

C#CC#CC#CC#CC#CC#CC#CC#CCC1OCC(COC(=O)O[C@@H](C(=O)O[C@H]2C[C@@]3(O)[C@@H](OC(=O)c4ccccc4)[C@@H]4[C@]5(OC(C)=O)CO[C@@H]5C[C@H](O)[C@@]4(C)C(=O)[C@H](OC(C)=O)C(=C2C)C3(C)C)[C@@H](NC(=O)c2ccccc2)c2ccccc2)O1 (stereo not given in full)
inactive: SR leukemia 12.4% | OVCAR-8 ovarian 14.8% | OVCAR-5 ovarian 18.8% | OVCAR-4 ovarian 59.5% | SK-OV-3 ovarian 41.9% | IGROV1 ovarian 22.2% | NCI/ADR-RES ovarian 93.5% | T-47D breast 36.6% | BT-549 breast 14.5% | SW-620 colon 24.1% | MCF7 breast 16.1%
active: RPMI-8226 leukemia 7.03% | OVCAR-3 ovarian 4.93% | HS 578T breast -4.44% | MDA-MB-435 melanoma -73.5% | HCT-116 colon 9.48% | HCC-2998 colon 1.97% | KM12 colon 6.73%

CC(C)[C@@]12C[C@@H](OC(=O)COC(=O)c3ccccc3)[C@@](C)(O1)[C@@H]1CC[C@@H](C)[C@H]1[C@@H]2OC(=O)/C=C/c1ccccc1
inactive: SR leukemia 78.6% | RPMI-8226 leukemia 85.3% | OVCAR-8 ovarian 31.7% | OVCAR-5 ovarian 95.7% | OVCAR-4 ovarian 87.2% | SK-OV-3 ovarian 88.1% | IGROV1 ovarian 114% | OVCAR-3 ovarian 94.8% | NCI/ADR-RES ovarian 25.2% | T-47D breast 60.1% | BT-549 breast 22.9% | MDA-MB-435 melanoma 99.8% | SW-620 colon 100% | MCF7 breast 81.9% | HCT-116 colon 83.6% | HCC-2998 colon 97.2% | KM12 colon 94.9%
active: HS 578T breast -14.4%

CCN(CCO)CC(C)Nc1ccc([N+](=O)[O-])c2sc3ccccc3c(=O)c12 (stereo not given)
inactive: SR leukemia 13% | RPMI-8226 leukemia 40.9% | OVCAR-8 ovarian 26.2% | OVCAR-5 ovarian 57.7% | OVCAR-4 ovarian 43.7% | SK-OV-3 ovarian 45.6% | OVCAR-3 ovarian 49.1% | HS 578T breast 26.8% | NCI/ADR-RES ovarian 37.2% | T-47D breast 39.9% | BT-549 breast 58.9% | MDA-MB-435 melanoma 23.5% | SW-620 colon 18.6% | MCF7 breast 13.1% | HCT-116 colon 11.8% | HCC-2998 colon 38.6% | KM12 colon 37.9%
active: IGROV1 ovarian -11.3%

Cn1cc(/C=C2/C(=O)Nc3ccccc32)c2ccccc21
inactive: SR leukemia 94.9% | RPMI-8226 leukemia 60.5% | OVCAR-8 ovarian 95.5% | OVCAR-5 ovarian 106% | OVCAR-4 ovarian 86.2% | SK-OV-3 ovarian 90.4% | IGROV1 ovarian 85.1% | OVCAR-3 ovarian 90.2% | HS 578T breast 89.3% | NCI/ADR-RES ovarian 84.7% | T-47D breast 64.7% | BT-549 breast 88.4% | MDA-MB-435 melanoma 106% | SW-620 colon 102% | MCF7 breast 69.2% | HCT-116 colon 90.4% | HCC-2998 colon 98.2% | KM12 colon 14.8%
